Source: PubChem BioAssay (National Center for Advancing Translational Sciences (NCATS))
VACV Venus inh: vaccinia inhibition (Venus reporter); AID 720580; 330,000 tested, 0.46% active; Potency, µM (titrated, usually from 36.5 µM), for the others: at the top dose activity change, negative = inhibition, actives largely listed as inhibitors; Vaccinia virus Venus reporter expression, fluorescence; calls by dose curve; tested in A549 cells; further: nearly all actives have a fitted effect of over 30% in size
MARV entry inh: inhibitors of Marburg virus binding or cell entry; Potency, µM (doses to about 37.8 µM), for inactives: at the top dose activity change, negative = inhibition, most hits filed as inhibitors; 300,000 tested, 1.8% active; Marburg virus pseudotyped entry inhibition, cell reporter; calls by dose curve; tested in HEK293 cells
FMDV inh: foot and mouth disease virus antiviral activity | Potency, µM (top dose mostly 57.9 µM), without a hit: top-dose activity change, negative = inhibition, usual class: inhibitors | 410,000 tested, 1.2% active | FMDV antiviral cell-based qHTS; calls by dose curve; tested in HEK293T cells; further: read-out not given here; nearly all actives have a fitted effect of over 45% in size
Lassa entry inh: Lassa virus entry inhibition; 300,000 tested, 1.2% active; Potency, µM (titrated, usually from 37.9 µM), inactives show at the highest dose activity change, negative = inhibition, actives largely listed as inhibitors; Lassa virus pseudotype entry inhibition, cell reporter; calls by dose curve; tested in HEK293 cells; further: nearly all actives have a fitted effect of over 50% in size
Sm TGR block: blocks Schistosoma mansoni thioredoxin glutathione reductase; Q962Y6; purified TGR, DTNB reduction, TNB absorbance 405 nm; Potency, µM (highest dose often 114 µM), without a hit: at the top dose activity change, negative = inhibition, hits mostly inhibitors; 360,000 tested, 3% active; AID 485364; active means well fitted inhibition curve with a large enough effect; inconclusive means small, poorly fitted or top-dose-only effect; inactive means no such curve, though single readings can be large or run the other way; further: nearly all actives have a fitted effect of over 60% in size
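Kinetic colorimetric format: TGR-catalysed, NADPH-driven DTNB reduction monitored via TNB absorbance. Enzyme dispensed at 20 nM; compound exposure 15 min at room temperature before reaction start.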
Vaccinia mCherry: inhibitors of vaccinia virus infection (mCherry reporter signal); Vaccinia virus mCherry reporter infection, fluorescence; Potency, µM (series often up to 36.5 µM), for the others: at the highest dose activity change, negative = inhibition, most hits filed as inhibitors; 310,000 tested, 0.63% active; AID 720579; calls by dose curve; tested in A549 cells; further: nearly all actives have a fitted effect of over 35% in size
Active calls of the source: *; [ ] = another dose, or the depositor's remark. Rows were chosen to be rich in hits. Some 5.4% of all compounds tested hit in one or more screens of this group. On the % scale 0 is the no-effect control and ±100 the full control effect; potency means the concentration at half of the fitted maximal effect.

Screening Cc1cc(NC(=O)CN2C(=O)C(C)(C)c3ccccc32)ccc1Br returned VACV Venus inh 0%, FMDV inh inconclusive, Lassa entry inh -34%[46.1 µM], Sm TGR block 2% and Vaccinia mCherry 0%.
For CC1(C)CC(=O)c2c(oc3c(Cl)cc(NS(=O)(=O)c4ccc(Br)cc4)cc23)C1 the results were VACV Venus inh -2%, MARV entry inh -3%[46.1 µM], FMDV inh 9%, Lassa entry inh 24%[46.1 µM], Sm TGR block -11% and Vaccinia mCherry 1%.
O=c1nc(Nc2ccc(OCc3ccccc3)cc2)sc2ncccc12 was read as VACV Venus inh 6%, MARV entry inh inconclusive, FMDV inh -17%, Lassa entry inh inconclusive, Sm TGR block 4% and Vaccinia mCherry 0.79µM*.
Screening CC1(C)Cc2c(C#N)c(NCCO)nc(-c3ccco3)c2CO1 returned VACV Venus inh -1%, MARV entry inh 10%[14.2 µM], FMDV inh -18%, Lassa entry inh -4%, Sm TGR block 3.5µM* and Vaccinia mCherry inactive.
`Cc1ccc(/C=C/C(=O)Nc2ccc([N+](=O)[O-])cc2)o1` gave VACV Venus inh -25%, MARV entry inh 18%, FMDV inh -2%, Lassa entry inh -8%, Sm TGR block 16µM* and Vaccinia mCherry inconclusive.
N#CC1=C(SCc2ccccc2)NC(=O)CC1c1ccco1 (centres undefined) was read as MARV entry inh -4%, FMDV inh -10%, Lassa entry inh -18% and Sm TGR block 35µM*.
`CN1CCN(c2ccc(NC(=O)c3ccc(-c4ccc(Cl)cc4)o3)cc2)CC1` gave VACV Venus inh 11µM*, MARV entry inh inconclusive, FMDV inh -24%, Lassa entry inh inconclusive, Sm TGR block 1% and Vaccinia mCherry inconclusive.
Screening COCCNC(=S)Nc1ccccn1 returned FMDV inh 14%.
For COc1cccc(-c2nc(CS(=O)(=O)CC(=O)Nc3cc(OC)ccc3OC)c(C)o2)c1 the results were FMDV inh -10% and Sm TGR block 50µM*.
Cc1cc(C)cc(OCC(=O)Nc2ccc(-c3nc4ccccc4s3)cc2)c1 was read as VACV Venus inh -24%, MARV entry inh 19%[46.1 µM], FMDV inh 38%, Lassa entry inh inconclusive, Sm TGR block 2% and Vaccinia mCherry inconclusive.
`COc1ccc(NC(=O)/C=C/c2ccc(C)o2)cc1S(=O)(=O)N1CCOCC1` gave VACV Venus inh -3%, MARV entry inh inconclusive, FMDV inh 0%, Lassa entry inh 24%, Sm TGR block 18µM* and Vaccinia mCherry inactive.
Screening Cn1ccc(NC(=O)CCl)n1 returned VACV Venus inh inconclusive, MARV entry inh inconclusive, FMDV inh inconclusive, Lassa entry inh inconclusive, Sm TGR block 14µM* and Vaccinia mCherry inconclusive.
Screening Cn1nc(-c2ccc(C(=O)Nc3cccc(C(F)(F)F)c3)cc2)c2ccccc2c1=O returned VACV Venus inh -25%, MARV entry inh inconclusive, FMDV inh 22µM*, Lassa entry inh 4%[46.1 µM], Sm TGR block -10% and Vaccinia mCherry inconclusive.
CCNc1nc(C#N)nc(N2CCCCC2)n1 was read as VACV Venus inh -30% and Vaccinia mCherry inconclusive.
Screening Cc1nn(-c2ccccc2)c2c1N(CCCC(=O)NC(C)c1ccccc1)C(=O)CS2 (centres undefined) returned VACV Venus inh -13%, FMDV inh 0%, Lassa entry inh -25%[46.1 µM], Sm TGR block -5% and Vaccinia mCherry -2%.
`CCOC(=O)CN1C(=O)[C@@]2(CC(C)=CC[C@@H](COc3ccccc3)O2)c2ccccc21` gave MARV entry inh -20%[14.2 µM] and Lassa entry inh inconclusive.
For CC(=O)c1c(C)[nH]c(C(=O)OCc2ccccc2)c1C the results were VACV Venus inh -21%, MARV entry inh inconclusive, FMDV inh 4%, Lassa entry inh inconclusive, Sm TGR block -9% and Vaccinia mCherry -21%.
